# Pf growth 48h = inhibits P. falciparum growth in the first generation, 48 h. P. falciparum luciferase growth in erythrocytes, 48 h. Potency, µM (top dose mostly 28.7 µM), inactives show at the top dose activity change, negative = inhibition, usual class: inhibitors. 5.9% of 310,000 active; further: on the % scale 0 is the no-effect control and ±100 the full control effect
#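 Read-out is firefly luciferase luminescence from an integrated reporter in P. falciparum, so falling signal marks reduced parasite growth. Infected erythrocytes were at 2% hematocrit and 0.1% parasitemia (final) in Albumax-supplemented RPMI 1640.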
# Sm TGR block = blocks Schistosoma mansoni thioredoxin glutathione reductase; Q962Y6; purified TGR, DTNB reduction, TNB absorbance 405 nm; Potency, µM (series often up to 114 µM), without a hit: top-dose activity change, negative = inhibition, hits mostly inhibitors; 3% of 360,000 active; AID 485364; further: on the % scale 0 is the no-effect control and ±100 the full control effect; nearly all actives have a fitted effect of over 60% in size
#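 Kinetic colorimetric format: TGR-catalysed, NADPH-driven DTNB reduction monitored via TNB absorbance. Enzyme dispensed at 20 nM; compound exposure 15 min at room temperature before reaction start.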
# Pf growth 96h = inhibits malaria parasite growth, 96 h | P. falciparum luciferase reporter growth, 96 h | Potency, µM (series often up to 28.7 µM), inactives show top-dose activity change, negative = inhibition, hits mostly inhibitors | 6.9% of 320,000 active | AID 504834; further: on the % scale 0 is the no-effect control and ±100 the full control effect
#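 Infected RBCs, 2% Hct / 0.05% parasitemia final; luciferase-reporter P. falciparum; cpd 96 h, 37 C, 5% CO2; luciferase detection reagent; luminescence.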
# SARS PLP yeast = inhibitors of SARS-CoV papain-like protease in yeast; S. cerevisiae expressing SARS-CoV PLpro, growth rescue; Potency, µM (doses to about 32.9 µM), for the others: top-dose activity, positive = growth rescue, usual class: activators; 0.19% of 330,000 active; AID 485353; calls by dose curve; further: 0% is about no effect; nearly all actives have a fitted effect of over 55% in size
# * = called active by the depositor; u = inconclusive; x = not tested or not shown; [ ] = another dose, or the depositor's remark. Rows were chosen to be rich in hits. Some 12% of all compounds tested hit in one or more screens of this group. Unless noted, the call rests on the fitted dose curve; in most records, active means well fitted curve in the direction sought with a large enough effect; inconclusive means small, poorly fitted or top-dose-only effect, or another doubt; inactive means no such curve, though single readings can be large; an effect the other way counts as inactive or inconclusive. Potency means the concentration at half of the fitted maximal effect.
SMILES,Pf growth 48h,Sm TGR block,Pf growth 96h,SARS PLP yeast
CC1CCCCN1CCNC(=O)c1ccc2c(=O)n(Cc3ccc(Cl)cc3)c(=S)[nH]c2c1 (centres undefined),3.7µM*,-5.9%,8.2%,0.5%
CC1(c2ccccc2)CC(C)(C)N2C(=O)C(=O)c3cccc1c32 (centres undefined),11.7µM*,-0.1%,25.7%,-6.0%
COc1ccccc1-n1c(SCC(=O)Nc2ccc3c(c2)OCO3)nc2c(c1=O)SCC2,u,-2.6%,0.7%,u
CCN1C(=O)/C(=C\c2ccc(-c3cccc(C(=O)OC)c3)o2)SC1=Nc1ccc(C(=O)O)cc1,u,-10.2%,u,-5.5%
CCOC(=O)C1(Cc2cccc(Cl)c2)CCCN(C(=O)c2c(CC)noc2C)C1 (centres undefined),u,4.3%,u,6.1%
COc1ccccc1CNC(=O)C(C)n1c(=O)cc(C(F)(F)F)c2c(C)nn(C)c21 (centres undefined),x,6.5%,x,x
COc1ccc(NC(=O)Cn2c(CCC(=O)O)ccc2-c2ccc(C)cc2)cc1,12.4%,-3.4%,u,25.0%
C[C@H]1[C@H](OC(=O)CCC(=O)NCc2ccc(C(=O)O)cc2)O[C@@H]2O[C@@]3(C)CC[C@H]4[C@H](C)CC[C@@H]1C24OO3,0.0185µM*,5.4%,0.0033µM*,-5.8%
CNC(=O)Oc1ccc(-c2cn3cc(Cl)ccc3n2)cc1,23.9%,35.5µM*,3.9%,8.0%
O=S(=O)(c1cccs1)N1CCN(S(=O)(=O)c2cccs2)CC1,17.2%,x,u,0.7%
COc1cccc(NC(=O)CCN2C(=O)C3CC=CCC3C2=O)c1 (centres undefined),105.9%,-24.5%,u,3.6%
O=C1/C(=C/c2ccco2)SC(=S)N1C1CCS(=O)(=O)C1 (centres undefined),u,u,77.3%,1.1%
N#CC1(c2ccccc2)CCCN1C(=O)c1ccc(Br)o1 (centres undefined),-29.7%,39.8µM*,u,4.7%
COc1ccc(-c2nc3cnccn3c2NCc2ccccc2)cc1SC1CCCCC1,u,-17.4%,13.1µM*,-0.3%
CCCn1c(SC(C)C(=O)NC2CC2)nnc1-c1ccncc1 (centres undefined),-9.5%,4.0%,-26.1%,2.6%
C/C(NCCN1CCOCC1)=C(\C#N)C(N)=O,9.8%,-6.3%,1.65µM*,12.0%
O=C(CSc1nncc2ccccc12)N1CCOCC1,4.7%,u,x,3.7%
COc1ccc2cc(CCNC(=O)c3ccc(S(=O)(=O)N4CCCC4)cc3)c(=O)[nH]c2c1,13.1µM*,0.2%,5.86µM*,-3.6%
Cc1ccc(C)c(OCCC(=O)Nc2ccc(S(=O)(=O)N3CCCC3)cc2)c1,u,2.3%,9.28µM*,6.7%
CCOC(=O)CN1C(=O)/C(=C/c2c(F)cccc2Cl)Oc2ccccc21,x,7.1%,9.7%,-11.1%
COc1cccc(NC(=O)CN(C)C(=O)c2ccc(-c3ccccc3Cl)o2)c1,0.294µM*,1.2%,u,-3.6%
Cc1ccc(S(=O)(=O)N2CCC(C(=O)NC3CCCCC3C)CC2)cc1 (centres undefined),6.1%,-3.8%,34.0%,3.2%
CCOCCCNC(=O)C1CCC(CNS(=O)(=O)c2cccc3nsnc23)CC1 (centres undefined),2.5%,2.0%,3.7µM*,5.1%
COc1ccc(OC)c(Nc2ccc(Nc3cc(OC)ccc3OC)nn2)c1,u,-24.1%,9.28µM*,-10.1%
COc1cc(/C=C/C(=O)N2CCN(c3ccccn3)CC2)cc(OC)c1OC,u,-40.5%,u,9.0%
SMILES,Pf growth 48h,Sm TGR block,Pf growth 96h,SARS PLP yeast
CCOc1ccc(/C=N/NC(=O)c2ccccc2C)cc1CN1CC2CC(C1)c1cccc(=O)n1C2 (centres undefined),3.7µM*,1.5%,u,1.0%
C/C=C/c1ccc2c(c1)OCO2,31.0%,-8.0%,70.6%,9.8%
CN(CCC1CCOCC1)C(=O)CC1C(=O)NCCN1Cc1ccccc1F (centres undefined),16.4%,44.7µM*,56.6%,u
CC(=O)Nc1ccc(S(=O)(=O)N2CCN(Cc3cccnc3)CC2)cc1,7.6%,-32.2%,x,1.0%
O=C(NCCc1cn2ccccc2n1)c1cc(COc2c(F)cccc2F)on1,-5.0%,39.8µM*,-26.0%,-5.1%
Cc1ccc(Nc2nc(NCCO)c3ccccc3n2)cc1C,0.465µM*,-9.2%,u,-5.3%
C#CCNC(=O)C1=C[C@@H](c2ccc(Br)cc2)C[C@@H](OCc2ccc(CO)cc2)O1,u,44.7µM*,u,-2.7%
O=C(ONC1=NCCCCC1)c1c(F)cccc1F,13.1µM*,4.6%,-49.9%,-26.0%
CCc1ccc(CN2CCC(n3nccc3NC(=O)Cc3ccccc3)CC2)o1,-13.4%,-34.0%,8.5%,-3.7%
NNC(=O)c1cc2cc3ccccc3nc2s1,u,u,13.1µM*,-1.7%
COc1cccc(CNC(=O)C2CCC(CNS(=O)(=O)c3cccc4cccnc34)CC2)c1 (centres undefined),u,-0.3%,u,6.1%
O=[N+]([O-])c1ccccc1/C=N\N1CCN(Cc2ccccc2Cl)CC1,2.8%,5.1%,-26.4%,4.1%
CS(=O)(=O)c1ccc(S(=O)CC(=O)Oc2ccc(Cl)cc2)c([N+](=O)[O-])c1 (centres undefined),u,1.58µM*,-10.7%,-0.4%
Cc1ccccc1SCC(=O)Nc1cc(S(=O)(=O)N2CCOCC2)ccc1N1CCOCC1,8.28µM*,7.0%,u,0.9%
COc1ccccc1N1CCN(c2ncnc3c2c(-c2ccccc2)cn3-c2cccc(C)c2)CC1,x,0.5%,x,x
Cc1ccc2nc(C)c3c(c2c1)OC(C(C)(Cl)Br)C3 (centres undefined),13.1µM*,3.5%,u,-1.8%
CC(CNC(=O)Cn1ncc2c3ccccc3n(Cc3cccc(Cl)c3)c2c1=O)c1ccccc1 (centres undefined),x,-2.9%,x,x
CC(=O)Nc1nonc1-c1nnc(SCC(=O)Nc2c(C)cccc2C)n1-c1ccccc1,x,0.1%,x,x
O=C(CN1CCN(S(=O)(=O)c2ccccc2F)CC1)N1CCc2ccccc2C1,x,x,x,-7.7%
O=C(CN1CCN(Cc2ccccc2)CC1)NNC(=O)c1ccccc1,-9.6%,-7.2%,u,-0.4%
O=C(NCc1ccccc1)C1CCN(c2nc(-c3ccccc3)nc3c2CCC3)CC1,u,-0.3%,18.9%,-1.6%

# Source: PubChem (National Center for Advancing Translational Sciences (NCATS))
